# Inconclusive results are not listed. Activity calls are given as the source filed them. How the source made its calls: active means hit-call score of the fitted dose curve at least 0.9, where 1 is the maximum; inconclusive means response in the unintended direction; inactive means score below 0.9.
# How the values were obtained:
# [1] = biological target: human Phosphodiesterase 10 (PDE10), PDE10A (gene 10846) (UniProt Q9Y233); experiment: NVS_ENZ_hPDE10: NovaScreen (NVS) Enzymatic Assay for human Phosphodiesterase 10 (PDE10) (AID 2283195)
# Sequence of human Phosphodiesterase 10 (PDE10), PDE10A (gene 10846) (Q9Y233 whole entry, looked up): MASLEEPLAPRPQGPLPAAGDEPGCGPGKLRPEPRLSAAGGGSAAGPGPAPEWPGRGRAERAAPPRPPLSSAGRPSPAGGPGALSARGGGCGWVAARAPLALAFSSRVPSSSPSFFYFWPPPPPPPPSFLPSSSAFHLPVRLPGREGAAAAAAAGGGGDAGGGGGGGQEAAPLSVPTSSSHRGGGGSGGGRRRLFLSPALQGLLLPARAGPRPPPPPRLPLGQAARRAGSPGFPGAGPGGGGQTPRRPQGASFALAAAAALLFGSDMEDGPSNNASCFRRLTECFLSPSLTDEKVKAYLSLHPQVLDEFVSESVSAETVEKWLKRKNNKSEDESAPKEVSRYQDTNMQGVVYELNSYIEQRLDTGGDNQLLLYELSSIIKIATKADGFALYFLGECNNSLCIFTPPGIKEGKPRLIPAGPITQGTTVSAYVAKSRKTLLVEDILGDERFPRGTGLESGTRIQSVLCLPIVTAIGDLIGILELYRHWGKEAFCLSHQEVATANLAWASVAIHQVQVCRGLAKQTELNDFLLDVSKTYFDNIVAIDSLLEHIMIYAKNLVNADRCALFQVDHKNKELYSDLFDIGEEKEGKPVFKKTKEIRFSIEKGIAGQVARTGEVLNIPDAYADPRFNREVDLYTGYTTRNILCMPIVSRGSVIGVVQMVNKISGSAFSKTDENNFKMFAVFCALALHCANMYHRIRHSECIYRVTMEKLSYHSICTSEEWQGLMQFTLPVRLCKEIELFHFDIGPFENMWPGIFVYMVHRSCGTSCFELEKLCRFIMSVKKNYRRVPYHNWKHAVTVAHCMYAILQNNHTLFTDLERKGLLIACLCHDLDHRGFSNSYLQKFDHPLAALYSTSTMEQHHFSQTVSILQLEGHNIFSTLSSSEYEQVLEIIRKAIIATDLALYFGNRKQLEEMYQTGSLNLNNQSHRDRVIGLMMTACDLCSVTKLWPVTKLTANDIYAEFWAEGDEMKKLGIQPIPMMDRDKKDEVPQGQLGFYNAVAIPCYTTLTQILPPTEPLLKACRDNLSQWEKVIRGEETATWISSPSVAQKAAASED
# Outline: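 Fluorescence readout after mobility-shift separation of substrate and product, 1 h reaction with recombinant human enzyme. Single-concentration duplicates at 25 uM, then concentration-response up to 50 uM for chemicals reaching threshold; DMSO baseline.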
# [2] = biological target: human Phosphoinositide 3-kinase alpha (PI3Ka), PIK3CA (gene 5290) (UniProt P42336); experiment: NVS_ENZ_hPI3Ka: NovaScreen (NVS) Enzymatic Assay for human Phosphoinositide 3-kinase alpha (PI3Ka) (AID 2283196)
# Sequence of human Phosphoinositide 3-kinase alpha (PI3Ka), PIK3CA (gene 5290) (P42336 whole entry, looked up): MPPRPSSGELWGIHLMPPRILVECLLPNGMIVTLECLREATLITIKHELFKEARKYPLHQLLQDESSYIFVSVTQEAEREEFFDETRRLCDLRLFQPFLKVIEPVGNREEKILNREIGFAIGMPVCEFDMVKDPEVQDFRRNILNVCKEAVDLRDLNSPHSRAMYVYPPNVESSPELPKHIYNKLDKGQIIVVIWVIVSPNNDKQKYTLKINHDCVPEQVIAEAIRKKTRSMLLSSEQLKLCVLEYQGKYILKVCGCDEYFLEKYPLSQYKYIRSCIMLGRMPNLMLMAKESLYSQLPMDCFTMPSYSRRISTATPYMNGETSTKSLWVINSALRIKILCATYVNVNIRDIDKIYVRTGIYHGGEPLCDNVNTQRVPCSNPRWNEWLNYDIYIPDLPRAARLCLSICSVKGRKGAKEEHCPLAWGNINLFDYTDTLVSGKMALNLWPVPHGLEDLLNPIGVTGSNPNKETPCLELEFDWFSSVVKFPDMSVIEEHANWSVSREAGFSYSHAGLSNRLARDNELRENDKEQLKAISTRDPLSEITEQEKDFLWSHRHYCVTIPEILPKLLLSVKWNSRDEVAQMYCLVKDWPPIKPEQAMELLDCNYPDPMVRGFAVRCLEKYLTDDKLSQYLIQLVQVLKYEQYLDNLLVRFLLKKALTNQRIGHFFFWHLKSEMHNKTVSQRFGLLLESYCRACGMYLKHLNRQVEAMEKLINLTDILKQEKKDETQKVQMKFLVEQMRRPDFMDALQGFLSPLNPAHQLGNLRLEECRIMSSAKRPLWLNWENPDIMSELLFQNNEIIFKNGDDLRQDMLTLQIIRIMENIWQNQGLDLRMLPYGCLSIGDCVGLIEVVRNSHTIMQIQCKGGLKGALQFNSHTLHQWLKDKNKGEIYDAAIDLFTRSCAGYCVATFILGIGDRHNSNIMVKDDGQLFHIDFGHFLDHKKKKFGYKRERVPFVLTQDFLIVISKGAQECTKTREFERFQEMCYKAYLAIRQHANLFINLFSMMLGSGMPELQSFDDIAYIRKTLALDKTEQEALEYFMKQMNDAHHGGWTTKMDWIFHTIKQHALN
# Description: NVS_ENZ_hPI3Ka is a biochemical, single-readout assay that uses extracted gene-proteins in a cell-free assay. Measurements were taken 1 hour after chemical dosing in a 384-well plate.NVS_ENZ_hPI3Ka is one of one assay component(s) measured or calculated from the NVS_ENZ_hPI3Ka assay. It is designed to make measurements of enzyme activity, a form of enzyme reporter, as detected with fluorescence intensity signals by Fluorescence and electrophoretic mobility shift technology.Data from the assay component NVS_ENZ_hPI3Ka was analyzed into 1 assay endpoint. This assay endpoint, NVS_ENZ_hPI3Ka, was analyzed in the positive analysis fitting direction relative to DMSO as the negative control and baseline of activity. Using a type of enzyme reporter, loss-of-signal activity can be used to understand changes in the enzymatic activity as they relate to the gene PIK3CA. Furthermore, this assay endpoint can be referred to as a primary readout, because this assay has produced multiple assay endpoints where this one serves a enzymatic activity function. To generalize the intended target to other relatable targets, this assay endpoint is annotated to the kinase intended target family, where the subfamily is phosphoinositol kinase.
# Binding assays used specific radioligands (tritiated, iodinated) with non-radioactive competitive displacement ligands in agonist or antagonist protocols (as indicated) and various reference compounds and inhibitors to titrate specific binding to receptors and transporters. Most enzyme assays (CYPs, kinases, phosphatases, proteases, HDACs) used recombinant protein and specific substrates (fluorescence mostly, some colorimetric and radioactive) and inhibitors, followed by a biochemical separation of substrate and product. All assays for the biochemical HTS were initially run in duplicate at a single concentration (10 uM for CYP450 assays and 25 uM for all others). Assay-chemical combinations meeting a pre-defined threshold (e.g., 30% inhibition and other criteria defined below) were then run in singleton concentration-response format with maximum concentration of 20 uM for CYPs and 50 uM for all others. Each assay was run with positive and negative controls, and concurrent controls on every plate. The follow-up (secondary) screen tested active chemical-pairs in concentration series, as well as a few additional assays not tested in the primary screen, some selected negative inactives, and several cases re-run in the concentration series for confirmatory purposes.
# [3] = biological target: human Protein Tyrosine Phosphatase Non-receptor Type 1 (PTPN1), PTPN1 (gene 5770) (UniProt P18031); experiment: NVS_ENZ_hPTPN1: NovaScreen (NVS) Enzymatic Assay for human Protein Tyrosine Phosphatase Non-receptor Type 1 (PTPN1) (AID 2283201)
# Sequence of human Protein Tyrosine Phosphatase Non-receptor Type 1 (PTPN1), PTPN1 (gene 5770) (P18031 whole entry, looked up): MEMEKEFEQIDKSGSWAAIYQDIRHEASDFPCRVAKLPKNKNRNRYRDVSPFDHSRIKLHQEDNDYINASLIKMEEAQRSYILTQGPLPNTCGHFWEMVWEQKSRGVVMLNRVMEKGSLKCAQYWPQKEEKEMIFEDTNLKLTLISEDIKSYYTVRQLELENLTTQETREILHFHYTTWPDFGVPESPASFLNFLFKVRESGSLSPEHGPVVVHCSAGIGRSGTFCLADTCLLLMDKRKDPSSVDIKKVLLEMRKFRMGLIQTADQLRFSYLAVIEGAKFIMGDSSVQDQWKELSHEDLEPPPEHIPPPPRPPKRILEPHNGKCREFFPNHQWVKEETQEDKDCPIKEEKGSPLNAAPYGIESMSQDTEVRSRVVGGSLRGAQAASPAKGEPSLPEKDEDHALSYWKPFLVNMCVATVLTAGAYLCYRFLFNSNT
# Outline: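 Chemicals were first tested in duplicate at 25 uM, and those passing threshold went on to singleton concentration series topping at 50 uM. Recombinant enzyme, specific substrate, product separated by mobility shift, fluorescence read at 1.33 h; activity loss relative to DMSO.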
# [4] = biological target: Tyrosine-protein phosphatase non-receptor type 12 (Homo sapiens) (UniProt Q05209); experiment: NVS_ENZ_hPTPN12: NovaScreen (NVS) Enzymatic Assay for human Protein Tyrosine Phosphatase Non-receptor Type 12 (PTPN12) (AID 2283204)
# Sequence of Tyrosine-protein phosphatase non-receptor type 12 (Homo sapiens) (Q05209 whole entry, looked up): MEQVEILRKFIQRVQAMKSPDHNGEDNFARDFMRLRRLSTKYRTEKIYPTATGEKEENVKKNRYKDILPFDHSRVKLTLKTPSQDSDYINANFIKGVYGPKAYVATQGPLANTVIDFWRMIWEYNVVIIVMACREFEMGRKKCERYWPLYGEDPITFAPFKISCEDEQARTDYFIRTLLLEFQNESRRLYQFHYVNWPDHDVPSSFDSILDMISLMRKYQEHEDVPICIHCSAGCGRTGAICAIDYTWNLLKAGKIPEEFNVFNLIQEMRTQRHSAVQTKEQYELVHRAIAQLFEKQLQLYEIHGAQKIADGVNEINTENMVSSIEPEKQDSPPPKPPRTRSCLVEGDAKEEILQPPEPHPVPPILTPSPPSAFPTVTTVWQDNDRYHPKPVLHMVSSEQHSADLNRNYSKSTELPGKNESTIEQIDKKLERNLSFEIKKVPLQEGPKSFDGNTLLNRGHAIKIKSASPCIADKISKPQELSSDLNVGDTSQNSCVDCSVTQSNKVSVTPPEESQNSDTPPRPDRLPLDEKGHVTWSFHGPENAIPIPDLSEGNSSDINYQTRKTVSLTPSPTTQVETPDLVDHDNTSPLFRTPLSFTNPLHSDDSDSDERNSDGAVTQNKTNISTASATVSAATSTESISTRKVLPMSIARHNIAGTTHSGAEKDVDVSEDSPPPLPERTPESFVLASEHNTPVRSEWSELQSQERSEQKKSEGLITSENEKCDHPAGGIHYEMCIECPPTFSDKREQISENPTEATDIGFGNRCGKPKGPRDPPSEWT
# Outline: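 Single-concentration duplicates (25 uM) preceded singleton concentration-response up to 50 uM for chemicals passing threshold. Cell-free recombinant PTPN12 activity was read 1.33 h after dosing via fluorescence after mobility-shift separation; loss of signal versus DMSO.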
# PPP2CA (gene 5515) = PPP2CA (gene 5515) (UniProt P67775); experiment: NVS_ENZ_hPPP2CA: NovaScreen (NVS) Enzymatic Assay for human Protein Phosphatase 2 Aatalytic subunit Alpha (PPP2CA) (AID 2283199)
# Sequence of PPP2CA (gene 5515) (P67775 whole entry, looked up): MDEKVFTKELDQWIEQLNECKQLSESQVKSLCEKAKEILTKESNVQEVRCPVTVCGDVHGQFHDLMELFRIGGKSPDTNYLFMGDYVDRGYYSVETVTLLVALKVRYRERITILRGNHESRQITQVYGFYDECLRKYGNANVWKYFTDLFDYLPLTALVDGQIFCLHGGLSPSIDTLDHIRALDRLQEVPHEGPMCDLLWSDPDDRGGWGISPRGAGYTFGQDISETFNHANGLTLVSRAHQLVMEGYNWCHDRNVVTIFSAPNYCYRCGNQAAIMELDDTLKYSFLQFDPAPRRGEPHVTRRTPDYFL
# Description: NVS_ENZ_hPPP2CA is a biochemical, single-readout assay that uses extracted gene-proteins in a cell-free assay. Measurements were taken 1.33 hours after chemical dosing in a 384-well plate.NVS_ENZ_hPPP2CA is one of one assay component(s) measured or calculated from the NVS_ENZ_hPPP2CA assay. It is designed to make measurements of enzyme activity, a form of enzyme reporter, as detected with fluorescence intensity signals by Fluorescence and electrophoretic mobility shift technology.Data from the assay component NVS_ENZ_hPPP2CA was analyzed into 1 assay endpoint. This assay endpoint, NVS_ENZ_hPPP2CA, was analyzed in the positive analysis fitting direction relative to DMSO as the negative control and baseline of activity. Using a type of enzyme reporter, loss-of-signal activity can be used to understand changes in the enzymatic activity as they relate to the gene PPP2CA. Furthermore, this assay endpoint can be referred to as a primary readout, because this assay has produced multiple assay endpoints where this one serves a enzymatic activity function. To generalize the intended target to other relatable targets, this assay endpoint is annotated to the phosphatase intended target family, where the subfamily is serine/threonine phosphatase. […]
# [5] = biological target: Serine/threonine-protein phosphatase PP1-alpha catalytic subunit (Homo sapiens) (UniProt P62136); experiment: NVS_ENZ_hPPP1CA: NovaScreen (NVS) Enzymatic Assay for human Protein Phosphatase 1 Aatalytic subunit Alpha (PPP1CA) (AID 2283200)
# Sequence of Serine/threonine-protein phosphatase PP1-alpha catalytic subunit (Homo sapiens) (P62136 whole entry, looked up): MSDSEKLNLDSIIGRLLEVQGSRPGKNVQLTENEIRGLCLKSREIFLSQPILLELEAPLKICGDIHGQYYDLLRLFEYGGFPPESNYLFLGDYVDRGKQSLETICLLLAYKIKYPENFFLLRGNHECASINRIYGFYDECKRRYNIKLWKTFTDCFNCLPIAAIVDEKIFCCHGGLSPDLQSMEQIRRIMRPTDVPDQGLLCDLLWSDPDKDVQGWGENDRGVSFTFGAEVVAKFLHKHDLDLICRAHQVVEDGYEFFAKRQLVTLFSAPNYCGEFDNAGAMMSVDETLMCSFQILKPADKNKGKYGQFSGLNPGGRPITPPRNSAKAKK
# Outline: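 Chemicals were first screened in duplicate at 25 uM, and those passing threshold (e.g. 30% inhibition) were run as concentration series to 50 uM. Cell-free recombinant protein, 1.33 h read, fluorescent substrate/product mobility-shift detection, normalised to DMSO.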
# [6] = biological target: Tyrosine-protein phosphatase non-receptor type 11 (Homo sapiens) (UniProt Q06124); experiment: NVS_ENZ_hPTPN11: NovaScreen (NVS) Enzymatic Assay for human Protein Tyrosine Phosphatase Non-receptor Type 11 (PTPN11) (AID 2283202)
# Sequence of Tyrosine-protein phosphatase non-receptor type 11 (Homo sapiens) (Q06124 whole entry, looked up): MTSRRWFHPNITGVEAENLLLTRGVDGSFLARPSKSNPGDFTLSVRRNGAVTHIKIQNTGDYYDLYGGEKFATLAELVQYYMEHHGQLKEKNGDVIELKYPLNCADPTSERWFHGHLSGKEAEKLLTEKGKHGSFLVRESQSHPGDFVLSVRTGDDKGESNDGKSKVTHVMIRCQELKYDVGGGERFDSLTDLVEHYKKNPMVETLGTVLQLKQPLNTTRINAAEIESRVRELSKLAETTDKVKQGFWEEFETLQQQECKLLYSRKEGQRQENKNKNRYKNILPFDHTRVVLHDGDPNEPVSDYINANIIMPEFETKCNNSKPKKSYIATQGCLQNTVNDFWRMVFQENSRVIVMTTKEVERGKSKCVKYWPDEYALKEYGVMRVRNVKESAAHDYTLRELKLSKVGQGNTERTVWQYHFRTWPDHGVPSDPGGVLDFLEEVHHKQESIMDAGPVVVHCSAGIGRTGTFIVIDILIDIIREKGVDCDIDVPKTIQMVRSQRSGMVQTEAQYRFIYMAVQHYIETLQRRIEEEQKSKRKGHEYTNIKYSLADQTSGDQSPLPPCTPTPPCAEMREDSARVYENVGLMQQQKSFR
# Outline: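 Compounds first tested in duplicate at 25 uM; those reaching ~30% inhibition rerun in singleton concentration-response, top 50 uM. Phosphatase activity measured after 0.5 h by fluorescence with mobility-shift separation, relative to DMSO.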
# [7] = biological target: human Protein Phosphatase, Mg2+/Mn2+ Dependent 1A (PPM1A), PPM1A (gene 5494) (UniProt P35813); experiment: NVS_ENZ_hPPM1A: NovaScreen (NVS) Enzymatic Assay for human Protein Phosphatase, Mg2+/Mn2+ Dependent 1A (PPM1A) (AID 2283198)
# Sequence of human Protein Phosphatase, Mg2+/Mn2+ Dependent 1A (PPM1A), PPM1A (gene 5494) (P35813 whole entry, looked up): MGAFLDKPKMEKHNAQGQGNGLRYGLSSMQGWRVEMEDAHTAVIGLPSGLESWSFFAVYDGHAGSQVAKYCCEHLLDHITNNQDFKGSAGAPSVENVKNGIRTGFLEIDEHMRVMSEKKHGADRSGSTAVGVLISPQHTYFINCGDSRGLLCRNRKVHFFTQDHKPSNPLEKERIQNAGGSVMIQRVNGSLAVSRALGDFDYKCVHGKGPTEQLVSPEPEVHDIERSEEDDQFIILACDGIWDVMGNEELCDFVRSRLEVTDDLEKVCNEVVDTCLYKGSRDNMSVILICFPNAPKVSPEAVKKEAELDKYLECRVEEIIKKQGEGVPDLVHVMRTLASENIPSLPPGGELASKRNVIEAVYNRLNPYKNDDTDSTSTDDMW
# Outline: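 Primary screen in duplicate at 25 uM, with actives then titrated to a maximum of 50 uM. Recombinant PPM1A dephosphorylation of fluorescent substrate measured at 1 h, with substrate and product separated by mobility shift; inhibition fitted against DMSO.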
# [8] = biological target: cAMP-dependent protein kinase catalytic subunit alpha (Homo sapiens) (UniProt P17612); experiment: NVS_ENZ_hPKA: NovaScreen (NVS) Enzymatic Assay for human Protein Kinase A (PKA) (AID 2283192)
# Outline: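 Cell-free kinase activity read by fluorescence after mobility-shift separation of substrate and product, 1 h post-dosing. Single-concentration duplicate screen (25 uM) preceded singleton concentration series (top 50 uM); loss of signal versus DMSO.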
# [9] = biological target: human Phosphodiesterase 5 (PDE5), PDE5A (gene 8654) (UniProt O76074); experiment: NVS_ENZ_hPDE5: NovaScreen (NVS) Enzymatic Assay for human Phosphodiesterase 5 (PDE5) (AID 2283194)
# Outline: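 Screening began in duplicate at 25 uM, with actives taken into concentration-response. Enzyme activity of recombinant PDE5 toward its substrate was measured at 1 h by fluorescence mobility-shift detection, relative to DMSO controls.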
smiles,measurement,setting,value
Cc1cc(C)c(C(=O)P(=O)(c2ccccc2)c2ccccc2)c(C)c1,AC50,[1],0.687 µM (active)
Cc1ccc2c(c1N)C(=O)c1ccccc1C2=O,AC50,[1],5.53 µM (active)
same,outcome,[2],inactive
CSC(C)(C)C=NO,outcome,[2],inactive
ClC1=C(Cl)C2(Cl)C3C(Cl)C(Cl)CC3C1(Cl)C2(Cl)Cl (centres undefined),outcome,[2],inactive
same,outcome,[3],inactive
same,outcome,[4],inactive
CC(C)(C)OOC(C)(C)C,outcome,PPP2CA (gene 5515),inactive
same,outcome,[5],inactive
same,outcome,[6],inactive
same,outcome,[4],inactive
CC(C)(C)c1ccc(O)cc1,outcome,[5],inactive
O=C(O)C(Cl)Cl,outcome,[7],inactive
same,outcome,[4],inactive
CCOc1ccc(C(C)(C)COCc2cccc(Oc3ccccc3)c2)cc1,outcome,[8],inactive
same,outcome,[7],inactive
N#C/C=C/c1ccccc1,outcome,[1],inactive
O=[N+]([O-])c1cc(Cl)ccc1Cl,outcome,[1],inactive
CCOC(=O)c1ccccc1C(=O)OCC,outcome,[5],inactive
Nc1cc2c3c(c1)C(c1ccccc1)=N[C@@H](NC(=O)c1cccnc1)C(=O)N3CC2,AC50,[9],17.9 µM (active)
CCCCN(CCCC)N=O,outcome,[2],inactive
CC(Cl)CN(C)C (centres undefined),outcome,[1],inactive
[N-]=[N+]=[N-],outcome,[9],inactive
O=c1ssc(Cl)c1Cl,outcome,[6],inactive
same,outcome,[4],inactive
ClC(Cl)(Cl)c1ccccc1,outcome,PPP2CA (gene 5515),inactive
CC1(C)CN=C(NN=C(/C=C/c2ccc(C(F)(F)F)cc2)/C=C/c2ccc(C(F)(F)F)cc2)NC1,AC50,[2],14.1 µM (active)
same,AC50,[6],13.4 µM (active)
O=P1(N(CCCl)CCCl)NCCCO1 (centres undefined),outcome,[4],inactive
